From PubChem BioAssay
Calls of active or inactive are those of the source.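 How the source made its calls, unless noted: active means inhibition above 20% together with a positive visual image hit; inconclusive means visual image hit but inhibition not above 20%; inactive means no visual image hit.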

Legend:
[1] = inhibitors of TNFa-induced NFkB p65 translocation, primary screen, imaging, HUVEC, MLSMR starter and 10KST1 sets (AID 438); conditions: HUVEC TNFa-induced p65 nuclear translocation; cell count: measured here: nuclei count (cytotoxicity indicator), at 2.08 µM; inhibition: at 2 µM, stronger effect = higher value, 0% TNFa-plus-vehicle, 100% no-TNFa wells;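 further: compound added about 3h40 before a 20 min TNFalpha stimulation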;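 on inhibition: signal is the nuclear over cytoplasmic p65 intensity ratio per well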
[2] = reduction of polyQ htt aggregates in cells – imaging, exon1htt(103Q)mCFP cells, high-content imaging, primary screen (AID 483;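 active means visual image review flags a hit and inhibition of aggregation exceeds 20%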;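 further: compound exposure lasted 3 days before fixation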;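 on nuclei count: percent of the per-plate median nuclei count of sample wells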); conditions: exon1htt(103Q)mCFP cell line, aggregate imaging, at 2 µM; inhibition of aggregation: stronger effect = higher value; nuclei count: measured here: cell count, toxicity
[3] = endothelial E-selectin expression blockers – imaging, HUVEC, immunofluorescence, MLSMR starter and 10KST1 sets, primary screen (AID 487;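 active means visually confirmed hit in the image check and inhibition above 20%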;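 on inhibition: signal is fraction of cell area covered by stained E-selectin grains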;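 on nuclei count: 100% = median nuclei count of all wells on the same plate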); conditions: HUVEC TNFalpha-induced E-selectin immunofluorescence imaging, at 2 µM; inhibition: stronger effect = higher value; nuclei count: measured here: cell number, toxicity
[4] = target: Voltage-gated potassium channel subunit beta-2 (Rattus norvegicus) (UniProt P62483); assay: inhibitors of rat Kvbeta2 reductase activity – biochemical, NADPH fluorescence, primary screen (AID 622;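 active means fluorescence slope higher than the sample average by over 3 SD, cut at about -0.22 in these data, passing the limit was not always enough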;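 further: slope of raw intensity against log time taken from 70 to 1610 s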); conditions: recombinant KvBeta, 4-cyanobenzaldehyde reduction, at 10 µM, stronger effect = higher value
[5] = target: Voltage-gated potassium channel subunit beta-2 (Rattus norvegicus) (UniProt P62483); assay: enhancers of rat Kvbeta2 NADPH turnover – biochemical, NADPH fluorescence, primary screen (AID 623;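 active means NADPH fluorescence slope more negative than the mean of all samples by about 3 SD, 99.7% confidence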;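 further: fluorescence intensity change per second fitted from 20 to 320 s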); conditions: Recombinant KvBeta, NADPH fluorescence decrease slope, 10 min; at 10 µM; stronger effect = lower value
[6] = target: Alpha-2C adrenergic receptor (Homo sapiens) (UniProt P18825); assay: compounds altering alpha2C-coupled GIRK flux – cell-based, HEK293 alpha2C/GIRK1/2, thallium flux, primary screen (AID 624;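 active means fluorescence slope after compound addition differing from the mean of all screened samples at 99.7% confidence, in either direction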;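 further: slope of fluorescence ratio to pre-addition baseline per second over 15 to 24 s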); conditions: thallium flux BTC fluorescence, at 10 µM, actives lie on both sides
[7] = blockers of RIG-like receptor reporter activation – cell-based, Sendai virus stimulus, luciferase, 10K MLSCN set, TLR/RLR signaling modifier project, primary screen (AID 602276;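 active means inhibition at or above 50% at 10 µM; inactive means inhibition below 50%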;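 further: firefly luciferase from ISG56 promoter only with Renilla not read in this screen; 0% = Sendai virus plus DMSO and 100% = medium plus DMSO without virus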); conditions: HEK293 RL24 IRF3 luciferase reporter, at 10 µM, stronger effect = higher value
[8] = TLR3 IRF3 reporter activation blockers – cell-based, poly I:C stimulus, luciferase, 10K MLSCN set, primary screen (AID 602277;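 active means inhibition of the reporter signal at or above 50%; inactive means inhibition below 50%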); conditions: HEK293-TLR3 RL24 IRF3 luciferase reporter, at 10 µM, stronger effect = higher value
[9] = Primary imaging screen for DUSP6 inhibitors that restore phospho-Erk in transfected HeLa cells, chemical complementation (AID 609;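 active means compounds giving at least 50% inhibition in the cell-based MKP-3 phosphatase rescue imaging test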;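 on inhibition: phospho-Erk level distribution per well compared with pooled transfected vehicle control wells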); conditions: HeLa MKP-3 transfected, phospho-Erk imaging KS statistic, at 10 µM, cells stimulated with TPA for 15 min
[10] = target: Dual specificity protein phosphatase 6 (Homo sapiens) (UniProt Q16828); assay: as above; conditions: HeLa MKP-3 transfected, phospho-Erk imaging KS statistic; at 10 µM; stronger effect = higher value; cells stimulated with TPA for 15 min
[11] = target: Muscarinic acetylcholine receptor M4 (Homo sapiens) (UniProt P08173); assay: M4-linked GIRK flux change, two-sided – cell-based, HEK293 M4/GIRK, thallium flux, BTC-AM, M4 allosteric agonist project, primary screen (AID 625;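 active means fluorescence slope after compound addition differing from the mean of all tested samples at 99.7% confidence, mostly higher but some lower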;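 further: thallium influx through GIRK channels coupled to M4 in HEK293 cells with BTC-AM dye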); conditions: at 10 µM, actives lie on both sides
[12] = inhibitors of larval lipid processing in zebrafish, primary screen, whole organism, PED6 fluorescence, gall bladder and intestine (AID 686;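 active means a full or partial loss of lipid-probe fluorescence in the fish gall bladder, intestine or both, judged by eye; inactive means no fluorescence loss, or compound toxic to the fish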;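 further: larvae 5 to 7 days old with five fish per well; signal comes from phospholipase A2 cleavage of quenched PED6 carried via bile; overnight exposure to compound and PED6 before scoring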); conditions: Zebrafish larvae PED6 lipid processing, fluorescence scoring; screened at 20 µM (by protocol)
[13] = loss of swimming-algae plug formation – whole organism, Chlamydomonas reinhardtii, WT vs cilia-less mutant, absorbance, 96-well, primary screen (AID 463189;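 active means inhibition at or above 50% relative to wild type and mutant plate controls; inactive means inhibition below 50%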;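 further: 0% = wild type cc124 cells in DMSO and 100% = ciliumless bld1 mutant cells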); conditions: Chlamydomonas reinhardtii gravitaxis, OD600 absorbance, 2 days; at 10 µM; stronger effect = higher value
[14] = measured here: cell density z-score
[15] = measured here: nuclear c-Myc green intensity z-score
[16] = measured here: nuclear pErk red intensity z-score, stronger effect = higher value

Voltage-gated potassium channel subunit beta-2 (Rattus norvegicus), sequence (P62483 whole entry, looked up): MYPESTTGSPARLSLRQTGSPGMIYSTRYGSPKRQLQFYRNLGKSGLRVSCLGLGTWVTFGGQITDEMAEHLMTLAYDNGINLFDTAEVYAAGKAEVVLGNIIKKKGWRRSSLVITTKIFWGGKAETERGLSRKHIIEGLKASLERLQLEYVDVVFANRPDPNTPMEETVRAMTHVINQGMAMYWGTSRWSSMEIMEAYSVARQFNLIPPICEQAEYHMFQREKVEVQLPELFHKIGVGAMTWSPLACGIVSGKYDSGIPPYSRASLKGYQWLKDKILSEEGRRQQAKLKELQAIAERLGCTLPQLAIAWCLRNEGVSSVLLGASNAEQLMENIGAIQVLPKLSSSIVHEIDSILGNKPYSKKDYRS
Dual specificity protein phosphatase 6 (Homo sapiens), sequence (Q16828 whole entry, looked up): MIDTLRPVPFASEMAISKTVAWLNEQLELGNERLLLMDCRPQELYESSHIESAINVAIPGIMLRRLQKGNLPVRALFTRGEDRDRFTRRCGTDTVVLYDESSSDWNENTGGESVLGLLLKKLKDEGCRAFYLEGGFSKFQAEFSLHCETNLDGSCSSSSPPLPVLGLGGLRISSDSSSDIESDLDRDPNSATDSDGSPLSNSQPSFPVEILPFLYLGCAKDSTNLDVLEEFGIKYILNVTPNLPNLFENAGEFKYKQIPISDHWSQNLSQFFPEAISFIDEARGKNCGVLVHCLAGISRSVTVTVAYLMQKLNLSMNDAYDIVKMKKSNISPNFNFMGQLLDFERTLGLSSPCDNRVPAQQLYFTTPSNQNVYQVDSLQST
Alpha-2C adrenergic receptor (Homo sapiens), sequence (P18825 whole entry, looked up): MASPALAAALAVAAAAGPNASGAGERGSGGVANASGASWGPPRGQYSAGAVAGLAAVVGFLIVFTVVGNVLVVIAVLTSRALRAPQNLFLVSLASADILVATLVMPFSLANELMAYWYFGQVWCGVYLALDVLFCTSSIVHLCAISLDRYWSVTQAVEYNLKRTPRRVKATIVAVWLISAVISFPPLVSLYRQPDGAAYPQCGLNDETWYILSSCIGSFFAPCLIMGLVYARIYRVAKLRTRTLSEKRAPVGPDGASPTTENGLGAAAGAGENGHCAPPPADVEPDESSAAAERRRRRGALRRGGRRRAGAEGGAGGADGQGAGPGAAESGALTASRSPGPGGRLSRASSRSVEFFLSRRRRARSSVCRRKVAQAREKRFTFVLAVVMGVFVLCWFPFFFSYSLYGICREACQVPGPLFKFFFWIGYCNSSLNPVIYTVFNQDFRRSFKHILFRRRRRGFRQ
Muscarinic acetylcholine receptor M4 (Homo sapiens), sequence (P08173 whole entry, looked up): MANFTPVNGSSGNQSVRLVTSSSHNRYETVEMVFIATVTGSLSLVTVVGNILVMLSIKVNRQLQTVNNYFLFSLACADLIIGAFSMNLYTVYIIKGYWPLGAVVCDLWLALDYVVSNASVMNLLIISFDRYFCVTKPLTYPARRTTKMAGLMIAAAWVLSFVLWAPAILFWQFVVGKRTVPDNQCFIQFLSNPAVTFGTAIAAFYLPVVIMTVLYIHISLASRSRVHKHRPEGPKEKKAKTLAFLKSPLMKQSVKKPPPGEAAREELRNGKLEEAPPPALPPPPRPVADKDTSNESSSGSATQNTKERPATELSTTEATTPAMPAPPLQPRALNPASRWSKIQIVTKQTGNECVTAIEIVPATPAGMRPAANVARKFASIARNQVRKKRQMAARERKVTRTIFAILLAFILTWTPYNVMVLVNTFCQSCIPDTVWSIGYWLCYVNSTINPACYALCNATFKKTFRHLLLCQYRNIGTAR

Compound | cell count [1] | inhibition [1] | inhibition of aggregation [2] | nuclei count [2] [%] | inhibition [3] | nuclei count [3] [%] | fluorescence slope [4] | NADPH fluorescence slope [5] | slope [6] | inhibition [7] | inhibition [8] | z-score [9, 14] | z-score [9, 15] | z-score [9, 16] | inhibition [10] | fluorescence slope [11] | outcome [12] | inhibition [13]
COc1ccc(OC)c(Nc2ncnc3c2cnn3-c2ccccc2)c1 | 334 | -6.5% (inactive) | -6.7% (inactive) | 111 | -26.3% (inactive) | 113 | -0.4 (inactive) | -2.9e-05 (inactive) | 0.00524 (inactive) | -14.3% (inactive) | -62.3% (inactive) | – | – | – | – | – | – | –
O=C1NC2=C(C(=O)CCC2)C(c2ccc3ncccc3c2)N1 (centres undefined) | 513 | 1.5% (inactive) | 1.9% (inactive) | 126 | -13.9% (inactive) | 116 | -0.541 (inactive) | -5e-05 (inactive) | 0.00696 (inactive) | 9.39% (inactive) | 8.99% (inactive) | – | – | – | – | – | – | –
CC/C(O)=C(/C#N)c1nnc2n1CCCCC2 | 446 | 3.6% (inactive) | -9.6% (inactive) | 115 | 47.8% (inactive) | 86.1 | -0.608 (inactive) | -2e-05 (inactive) | 0.00604 (inactive) | 7.71% (inactive) | 11.5% (inactive) | – | – | – | – | – | – | –
Cc1ccc(NC(=O)c2cc(N3CCOCC3)nc3ccccc23)cc1 | 674 | -10.2% (inactive) | – | – | – | 174 | -0.393 (inactive) | -2.7e-05 (inactive) | – | – | – | 0.315 | 1.28 | 0.543 | -16.8% (inactive) | 0.00495 (inactive) | inactive | 19% (inactive)
CCOC(=O)C1CCN(C(=O)C2(NC(=O)Nc3ccccc3Cl)CCCCC2)CC1 | 568 | -4.9% (inactive) | -41.9% (inactive) | 107 | -54.8% (inactive) | 105 | -0.626 (inactive) | 5.4e-06 (inactive) | 0.0059 (inactive) | 15% (inactive) | 20.6% (inactive) | – | – | – | – | – | – | –
COc1cc(NC(=O)C2C3C=CC(C3)C2C(=O)O)c(OC)cc1Cl (centres undefined) | 406 | 0.8% (inactive) | -31% (inactive) | 98.6 | 19.6% (inactive) | 90 | -0.49 (inactive) | -6.5e-06 (inactive) | 0.00705 (inactive) | -7.81% (inactive) | 20.2% (inactive) | – | – | – | – | – | – | –
O=C1CCCN1Cc1ncnn1-c1ccccc1 | 453 | -1.8% (inactive) | 10.2% (inactive) | 114 | -85.8% (inactive) | 131 | -0.349 (inactive) | -6.8e-05 (inactive) | 0.00512 (inactive) | 7.63% (inactive) | 3.72% (inactive) | – | – | – | – | – | – | –
O=C(c1cc(N2CCCCC2)nc2ccccc12)N1CCOCC1 | 627 | 3.5% (inactive) | – | – | -37.7% (inactive) | 159 | -0.422 (inactive) | -1.2e-05 (inactive) | – | – | – | -1.1 | 2.14 | 1.42 | -15% (inactive) | 0.0052 (inactive) | inactive | 1.82% (inactive)
O=C1OCc2cc(NC(=O)C3CCCO3)ccc21 (centres undefined) | 790 | -8.1% (inactive) | 13.1% (inactive) | 111 | -31.8% (inactive) | 111 | -0.379 (inactive) | 5.7e-07 (inactive) | 0.00421 (inactive) | 3.9% (inactive) | 13.5% (inactive) | – | – | – | – | – | – | –
COC(=O)c1c(-n2cnnn2)sc(C)c1C | 504 | -4.7% (inactive) | – | – | – | 172 | -0.421 (inactive) | -4.5e-05 (inactive) | – | – | – | -0.751 | 1.91 | 1.76 | -2.29% (inactive) | 0.00518 (inactive) | inactive | -6.11% (inactive)
COC(=O)c1[nH]c(C)c(/C(O)=C2\C(=O)C(=O)N(CCN3CCOCC3)C2c2cccs2)c1C (centres undefined) | 450 | -4.8% (inactive) | 2.2% (inactive) | 96.3 | -53.2% (inactive) | 126 | -0.254 (inactive) | -2.8e-05 (inactive) | 0.00576 (inactive) | 15.2% (inactive) | 11.2% (inactive) | – | – | – | – | – | – | –
COc1ccc(-c2nc3n(n2)C(=O)CC(c2ccco2)S3)cc1 (centres undefined) | 666 | -10.3% (inactive) | – | – | – | 135 | -0.466 (inactive) | -5.1e-05 (inactive) | – | – | – | -1.15 | -1.31 | -2.71 | -11.5% (inactive) | 0.00655 (inactive) | inactive | -9.22% (inactive)
CC1Cc2nc(SCC(=O)Nc3nccs3)n(C)c(=O)c2S1 (centres undefined) | 584 | 12% (inactive) | 12.8% (inactive) | 109 | -23.5% (inactive) | 111 | -0.539 (inactive) | -2.7e-05 (inactive) | 0.00648 (inactive) | 11.6% (inactive) | 28.2% (inactive) | – | – | – | – | – | – | –
CC1(C)NC(=O)N(CC(O)CN2CCCC2)C1=O (centres undefined) | 317 | -4.8% (inactive) | 4.1% (inactive) | 85.6 | -48.6% (inactive) | 72.8 | -0.543 (inactive) | 4.5e-05 (inactive) | 0.00702 (inactive) | 6.37% (inactive) | -4.68% (inactive) | – | – | – | – | – | – | –
